# Source: PubChem BioAssay
# Sampled rows, rich in hits. Any-hit rate of the full collection: about 7.4%.
# NPC1 prom act – activates the NPC1 promoter; Huh7 NPC1 promoter luciferase reporter, 24 h; Potency, µM (series often up to 9.22 µM), for inactives: at the highest dose activation, most hits filed as activators; actives 2.4% (n = 320,000); AID 485313; also: % of control where 0% means no effect; nearly all actives have a fitted effect of over 60% in size
#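 Luciferase expression driven by the NPC1 promoter was measured in stably transfected Huh7 cells after a 24 h compound incubation, using a luciferase reagent and a luminescence read.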
# ELG1 genotox – induces genotoxicity in HEK293T cells with luciferase-tagged ELG1. HEK293T ELG1-luciferase reporter, luminescence, 16 h. Potency, µM (highest dose often 46 µM), inactives show top-dose activity change, positive = activation, hits mostly activators. actives 1.3% (n = 330,000). AID 504466; also: % of control where 0% means no effect; nearly all actives have a fitted effect of over 60% in size
#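 16 hr compound incubation (37 °C, 5% CO2) of HEK293T cells carrying luciferase-tagged ELG1; luciferase then measured by ONE-Glo luminescence after 30 min at RT.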
# Rab9 prom act – Rab9 promoter activation | Potency, µM (doses to about 9.22 µM), without a hit: at the highest dose activation, negative = inhibition, hits mostly activators | Huh7 Rab9 promoter-luciferase reporter, luminescence, 24 h | actives 2.8% (n = 320,000) | AID 485297; also: % of control where 0% means no effect; nearly all actives have a fitted effect of over 60% in size
#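 Huh7 cells stably carrying a Rab9 promoter-luciferase reporter, 1500 cells per well in OP-MEM I with 10% FBS, treated with compound 24 hours at 37C. Luciferase activity read by luminescence after 10 minutes with Amplite reagent.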
# FLuc counter – firefly luciferase modulation, counter-screen for miR-21 project | Potency, µM (top dose mostly 57.5 µM), inactives show at the highest dose activity change, negative = inhibition, most hits filed as inhibitors | P08659 | actives 6.9% (n = 360,000) | purified FLuc, Km substrates, luminescence inhibition | AID 588342;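 also: plate controls were vehicle for no effect and reference inhibitor for full effect; nearly all actives have a fitted effect of over 55% in size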
# Target sequence (P08659 whole entry, looked up): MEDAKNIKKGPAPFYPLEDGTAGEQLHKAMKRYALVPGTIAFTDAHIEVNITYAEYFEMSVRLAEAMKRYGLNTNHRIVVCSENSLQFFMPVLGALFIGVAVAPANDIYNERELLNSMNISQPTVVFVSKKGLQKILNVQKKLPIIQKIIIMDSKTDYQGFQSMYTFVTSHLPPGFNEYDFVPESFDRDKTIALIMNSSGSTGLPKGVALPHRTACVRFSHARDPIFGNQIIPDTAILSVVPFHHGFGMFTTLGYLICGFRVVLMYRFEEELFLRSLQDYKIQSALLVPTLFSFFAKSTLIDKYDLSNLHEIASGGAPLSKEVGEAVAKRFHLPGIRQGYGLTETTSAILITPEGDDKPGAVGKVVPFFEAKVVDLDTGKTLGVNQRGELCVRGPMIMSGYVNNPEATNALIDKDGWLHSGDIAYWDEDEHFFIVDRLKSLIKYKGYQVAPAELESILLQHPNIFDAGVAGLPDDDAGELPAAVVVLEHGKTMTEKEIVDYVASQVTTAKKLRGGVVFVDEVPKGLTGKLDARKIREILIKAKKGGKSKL
#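 Purified P. pyralis luciferase, 10 nM final, with Km-level 10 uM D-luciferin and 10 uM ATP in 50 mM Tris acetate pH 7.5, 10 mM Mg acetate, 0.01% Tween-20, 0.05% BSA; 6-point qHTS titration about 60 µM downward; luminescence read.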
# SMN2 splice up – increases expression of the SMN2 splice variant; HEK293 SMN2-luciferase splicing reporter, luminescence, 30-36 h; Potency, µM (titrated, usually from 46.1 µM), for inactives: at the top dose activity change, positive = activation, actives largely listed as activators; actives 2.8% (n = 210,000); AID 1458; also: % of control where 0% means no effect; nearly all actives have a fitted effect of over 55% in size
#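 HEK293 cells carry an SMN2 […]–luciferase reporter in which exon 7 inclusion puts luciferase in frame. Cells were plated 10-12 h before compound addition, then incubated 30-36 h at 37C. ONE-Glo luminescence was read; sodium butyrate at 4.5 mM final served as control.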
# Starred values were filed as active, the others as inactive; ? = inconclusive; . = not tested or not shown; [ ] = another dose, or the depositor's remark. Calls follow the shape of the dose curve; as a rule, active = well fitted curve in the direction sought with a large enough effect; inconclusive = small, poorly fitted or top-dose-only effect, or another doubt; inactive = no such curve, though single readings can be large; an effect the other way counts as inactive or inconclusive. Potency is read from the fitted curve at half-maximal effect.
SMILES,NPC1 prom act,ELG1 genotox,Rab9 prom act,FLuc counter,SMN2 splice up
O=C(NCc1ccc(Cl)cc1)c1cc(-c2cccs2)on1,1%,-2%,-1%,-1%,14%
Cc1ccc(CSc2nc3cccnc3n2Cc2ccc(C(=O)NCCc3ccccc3)cc2)cc1,.,.,.,0.48µM*,.
Cc1ccc(C(=O)Nc2ccc(C(F)(F)F)n(C)c2=O)cc1,18%,?,3.2µM*,4.3µM*,22µM*
COc1cc(/C=N/Nc2ccccn2)cc(OC)c1O,-6%,-9%,4%,12µM*,19%
CCOc1ccc(-c2cc(NC(=O)c3ccccc3)c(C(=O)OC)s2)cc1,.,.,.,2%,13%
COc1ccc(NC(=O)CN2C(=O)CC(c3ccc(C)c(C)c3)=Nc3ccccc32)cc1OC,.,.,.,13µM*,.
CC(C)(C)c1ccc(OCc2ccc(C(=O)N3CCOCC3)o2)cc1,?,13%,?,15µM*,.
CC(=O)c1ccc(NC(=S)N2CCCC(CO)C2)cc1 (stereo not given),?,?,?,8.5µM*,16µM*
COc1ccc(C(=O)N/N=C\c2coc3ccccc3c2=O)cc1,-3%,-7%,-5%,4.8µM*,.
Cc1onc(-c2ccccc2Cl)c1C(=O)Nc1nc2c(s1)CCCC2,27%,4%,?,13µM*,13%
COc1cc(OC)cc(-c2nc(-c3ccc(Br)cc3)no2)c1,27%,5%,?,13µM*,5%
Cc1nn(C)c2c1c(C(F)(F)F)cc(=O)n2C(C)C(=O)NCCc1ccccc1 (stereo not given),.,.,.,-6%,.
Cc1ccc(-n2ncc3c(NCCCc4ccccc4)ncnc32)cc1C,.,.,.,-10%,.
Cc1ccnc(NC(=O)Nc2ccc3c(c2)N(C)C(=O)CS3)c1,3.5µM*,?,2.8µM*,3µM*,11µM*
O=C(c1ccc(NS(=O)(=O)c2ccc(F)cc2)cc1)N1CCCCCC1,-4%,-9%,-2%,2%,.
CC1C(=O)N2CCCc3cc(NC(=O)C(=O)NCc4cccnc4)cc1c32 (stereo not given),0%,?,-4%,10%,.
Brc1ccccc1OCCCn1cnc2ccccc21,3.2µM*,5.8µM*,4µM*,2.4µM*,?
Cc1cc(C(=O)COc2ccccc2C(N)=O)c(C)n1CC1CCCO1 (stereo not given),-26%,-6%,-9%,?,-93%
COc1ccc(-n2cnnc2SCC(=O)c2cc(C)n(Cc3cccs3)c2C)cc1,1%,-4%,-1%,?,6%
O=S(=O)(Cc1cc(-c2ccc(Cl)cc2)no1)c1ccccc1,?,9.2µM*,3.5µM*,?,13µM*
Cc1ccc(C(=O)CC(=O)c2cccc(F)c2)c(O)c1,6%,?,14%,12µM*,-41%
O=C(c1cc(-c2cccs2)nc2ccccc12)N1CCN(c2ccccc2)CC1,-9%,-13%,-1%,11µM*,-17%
COc1ccc(CSc2nc3ccncc3n2CC(=O)Nc2cc(C)cc(C)c2)cc1,.,.,.,2.4µM*,?
Cc1nc2oc(C(=O)c3ccc(Br)cc3)c(N)c2c2c1COC(C)(C)C2,0%,1%,6%,-4%,.
COc1ccc(C2=NOC(Cn3nc(C(=O)NCc4cccc(C(F)(F)F)c4)cc3-c3ccccc3)C2)cc1 (stereo not given),-5%,-7%,-5%,0%,.
SMILES,NPC1 prom act,ELG1 genotox,Rab9 prom act,FLuc counter,SMN2 splice up
O=C1C2CC(O)CN2C(=O)N1c1ccccc1 (stereo not given),1%,-5%,2%,0%,-7%
O=C(NCc1ccco1)c1ccc(-c2csnn2)cc1,12%,4%,11%,-15%,.
Cc1ccc(Nc2n[nH]c(C)c2[N+](=O)[O-])cc1C,1.6µM*,?,1.1µM*,3µM*,11µM*
Cc1cccc2sc(N(Cc3cccnc3)C(=O)CCS(=O)(=O)c3ccccc3)nc12,.,.,.,1%,.
CC(C)(C)c1ccc(-c2conc2N)cc1,?,12%,2.5µM*,2.7µM*,18µM*
C=CCOC(=O)c1sc(NC(=O)c2ccc(OC)cc2)nc1C,-37%,?,2%,?,?
O=C(COC(=O)c1cccc(O)c1)Nc1ccc(N2CCOCC2)cc1,0%,-2%,-3%,-23%,.
O=C(COc1ccccc1)N1CCN(c2ccccc2)CC1,-1%,1%,0%,4%,-27%
CCC(=O)c1ccc(N2CCC(C)CC2)c(F)c1,8%,13%,29%,21µM*,.
CC(=O)Nc1c2c(nn1-c1ccc(F)cc1)CSC2,-1%,0%,3%,0%,.
Cc1ccc(NC(=O)CCN2C(=O)C3CCCCC3C2=O)c(O)c1 (stereo not given),0%,2%,-5%,2%,.
CC1Cc2ccccc2N1S(=O)(=O)c1cccc(C(=O)N2CCN(c3ncccn3)CC2)c1 (stereo not given),-11%,-14%,25%,2%,0.56µM*
Cc1ccc(/C=C/C(=O)NCCCc2ccccc2)cc1,1%,-3%,-1%,-26%,-10%
Cc1cc(NC(=O)CN2C(=O)c3cccnc3Sc3ccccc32)ccc1Br,.,.,.,-19%,.
Nc1c(C(=O)Nc2ccccc2F)sc2nc(-c3ccco3)ccc12,?,?,?,?,-19%
CCCCOc1ccc(C(=O)Nc2ccc(OCC(=O)N3CCOCC3)cc2)cc1,?,9%,22%,1.1µM*,.
Nc1nonc1C(=O)NCCNCc1ccc(Cl)c(Cl)c1,.,.,.,4%,-15%
CCOc1cccc2cc(C(=O)NCc3ccccc3)c(=N)oc12,-1%,16%,1%,17µM*,.
Cc1ccccc1NS(=O)(=O)c1csc(C(N)=O)c1,0%,-3%,0%,-1%,.
O=C(NNC(=O)c1cnccn1)c1ccc(Cl)cc1,1%,2%,-3%,-18%,.
O=C(Nc1ccccc1N1CCOCC1)c1ccc2ccccc2c1,8%,-4%,3%,11µM*,.
CCOC(=O)c1cnn(-c2ncnc3sc(CC)cc23)c1N,-3%,4%,3%,13µM*,13%
Cc1cc(=O)oc2cc(NC(=O)c3ccnn3C)ccc12,2.8µM*,16µM*,4µM*,?,.
COc1ccc(-c2nc3scc(CCNS(=O)(=O)c4ccc(F)c(C(F)(F)F)c4)n3n2)cc1OC,.,.,.,-12%,.
CC(=O)Oc1ccc2c(=O)oc(-c3ccccc3)nc2c1,1%,1%,0%,7.6µM*,.
O=C(c1cc2cc(Cl)ccc2oc1=O)N1CCOCC1,-3%,1%,0%,0%,11%
Cc1ccnc(NC(=O)c2cccc(S(=O)(=O)N3CCOCC3)c2)c1,0%,?,13%,17µM*,.
O=C(Nc1nccs1)c1ccc(NC(=O)C2CC=CCC2C(=O)O)cc1 (stereo not given),6%,1%,17%,17µM*,-10%
COC1C=CO[C@@]2(C)Oc3c(C)c(O)c4c(O)c(c(C=NN5CCN(C)CC5)c(O)c4c3C2=O)NC(=O)/C(C)=C\C=CC(C)C(O)[C@@H](C)C(O)C(C)[C@H](OC(C)=O)C1C (stereo not given in full),.,.,.,.,-19%
